Only a selection was taken, and hits are over-represented in it overall.
a7 integrin act: integrin-mediated muscular dystrophy alleviation activation; alpha7betagal myoblasts, beta-gal FDG fluorescence, 48 h; Potency, µM (titrated, usually from 38.3 µM), for inactives: top-dose activation, most hits filed as activators; 350,000 tested, 0.064% active;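 further: potency means the concentration at half of the fitted maximal effect; 100% = response of the positive control SU9516; nearly all actives have a fitted effect of over 60% in size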
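Alpha7betagal+/- myoblasts (passage 13) were plated 16-24 hr, then exposed to compounds (1:260 dilution of DMSO stock) for 48 hours at 37C. After MPER lysis, β-galactosidase reporter activity was read as FDG fluorescence (ex 480/em 540) after 30 minutes.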
Giardia killer: Giardia lamblia killing | Giardia lamblia trophozoite viability | activity change, % at 7.66 µM, hits read low | 340,000 tested, 0.15% active | AID 540267; in the data active means activity change below about -80%; inconclusive means between about -30% and that limit;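 further: parasites exposed to compound for two days anaerobically before the ATP read; on the % scale 0 is the no-effect control and ±100 the full control effect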
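Media and compound were dispensed first, then trophozoites at 100 cells/well; plates sat 48 hrs at 37 deg C without oxygen before ATP luminescence reagent was added and read after 15-30 min at room temperature.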
RORg inh: ROR gamma (mouse) transcription inhibition; P51450; Drosophila S2 Gal4-RORgamma UAS-luciferase reporter, 20 h; Potency, µM (titrated, usually from 53.6 µM), for inactives: at the top dose activity change, negative = inhibition, usual class: inhibitors; 310,000 tested, 5.4% active; further: potency means the concentration at half of the fitted maximal effect; on the % scale 0 is the no-effect control and ±100 the full control effect; nearly all actives have a fitted effect of over 60% in size
Target sequence (P51450 whole entry, looked up, the tested form may be a part): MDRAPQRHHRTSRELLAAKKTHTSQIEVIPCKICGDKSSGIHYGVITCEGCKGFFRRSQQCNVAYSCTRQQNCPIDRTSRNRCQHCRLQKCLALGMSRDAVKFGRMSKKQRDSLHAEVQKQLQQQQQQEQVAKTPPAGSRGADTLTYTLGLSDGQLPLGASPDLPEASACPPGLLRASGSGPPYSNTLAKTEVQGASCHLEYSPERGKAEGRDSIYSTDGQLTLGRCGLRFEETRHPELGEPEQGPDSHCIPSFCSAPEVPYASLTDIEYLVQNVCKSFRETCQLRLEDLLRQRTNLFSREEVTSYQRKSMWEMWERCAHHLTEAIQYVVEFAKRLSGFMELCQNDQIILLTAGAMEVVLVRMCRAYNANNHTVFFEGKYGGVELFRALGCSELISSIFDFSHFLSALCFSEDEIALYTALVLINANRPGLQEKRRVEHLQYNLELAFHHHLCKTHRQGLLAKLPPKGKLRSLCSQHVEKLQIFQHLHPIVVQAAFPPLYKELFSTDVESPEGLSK
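Schneider cells (Drosophila), stable Gal4 DBD–ROR gamma + UAS-luc; 1 hr cmpd preincubation; Cu2+ induction 700 uM final; 20 hr ambient; luminescence.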
Gal4-VP16 FLuc: Gal4-VP16 reporter inhibition counter-screen | Drosophila S2 Gal4-VP16 UAS-luciferase, luminescence, 20 h | Potency, µM (highest dose often 53.6 µM), inactives show at the highest dose activity, negative = inhibition, actives largely listed as inhibitors | 310,000 tested, 3.5% active | AID 2546;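 further: Gal4-VP16 expression switched on by copper sulfate through the metallothionein promoter; potency means the concentration at half of the fitted maximal effect; on the % scale 0 is the no-effect control and ±100 the full control effect; nearly all actives have a fitted effect of over 50% in size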
ERG-DNA inh: blocks human ERG Ets domain binding to DNA; P11308; fluorescence polarization, His-ERG Ets domain / labelled DNA; Potency, µM (titrated, usually from 76.9 µM), without a hit: at the top dose FP activity, negative = inhibition, actives largely listed as inhibitors; 370,000 tested, 0.028% active; active means well fitted inhibition curve with a large enough effect in the polarisation, with a control signal flat; inconclusive means small, poorly fitted or top-dose-only effect, or effect the other way, or a change in a side signal; inactive means no such curve, though single readings can be large or run the other way; the % refers to the polarisation;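 further: polarization taken with two DNA probes labelled with fluorescein and Texas red; potency means the concentration at half of the fitted maximal effect; % of control where 0% means no effect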
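His-tagged ERG Ets domain (1 uM in the protein solution; 300mM KCl, 50mM Tris-HCl, 1mM EDTA, 1mM DTT, pH 7.5) received compound, then a probe mix of 5 nM fluorescein-DNA and 100nM Texas-615-DNA. Fluorescence polarization was read for both dyes.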
The depositor's hits bear a star; ? = inconclusive; / = no result given; [ ] = another dose, or the depositor's remark. Unless noted, the call rests on the fitted dose curve; in most records, active means well fitted curve in the direction sought with a large enough effect; inconclusive means small, poorly fitted or top-dose-only effect, or another doubt; inactive means no such curve, though single readings can be large; an effect the other way counts as inactive or inconclusive.

SMILES	a7 integrin act	Giardia killer	RORg inh	Gal4-VP16 FLuc	ERG-DNA inh
CCc1cc(C(=O)c2ccc(OC)cc2)c(NC(=O)COCC(=O)O)s1	3.2%	15.5	-1.6%	4.4%	-7.2%
CCN(CC)CC(=O)Nc1sc(C)c(C)c1C(=O)c1ccc(C)cc1	5.9%	20.8	11.2µM*	-7.0%	2.3%
CC(C)CC(=O)Nc1ccc(C(=O)Cn2c(=O)oc3ccccc32)cc1	5.2%	11.4	35.6%	2.1%	-2.4%
O=C(CCN1C(=O)/C(=C\c2cccs2)SC1=S)Nc1ccc(C(=O)O)cc1	38.5%	-26.9	-3.9%	-10.6%	27.3%
C[C@H](NC(=O)c1[nH]cnc1C(=O)Nc1ccccc1)c1ccccc1	-28.9%	-10.6	/	/	8.2%
Cc1noc2ncnc(Sc3c(Cl)cccc3Cl)c12	-33.8%	3.2	-110.6%	15.8µM*	-7.4%
CC(C)N(Cc1cn(C)nc1-c1cccc(Cl)c1)Cc1nccn1C	-4.6%	18.5	7.94µM*	?	4.1%
COC(=O)c1ccccc1NC(=O)c1nc(S(=O)(=O)Cc2ccccc2)ncc1Cl	-42.9%	11.5	?	3.16µM*	9.9%
C[C@H]1CN([C@@H](C)CO)C(=O)c2cc(Br)cnc2O[C@H]1CN(C)C(=O)c1ccccn1	9.6%	/	/	/	/
COc1cccc(NC2=C(C#N)C(=O)NC(c3cccc(OC)c3O)S2)c1 (centres undefined)	-41.5%	-7.8	?	-9.6%	4.0%
CN(C)CCCN(C(=O)c1cc(-c2cccs2)nc2ccccc12)c1nc2c(F)cccc2s1	-71.1%	-3.1	?	-22.5%	1.6%
O=C(Nc1cccc2ccccc12)c1ccccc1	3.5%	9.8	1.1%	0.9%	-2.5%
Cc1nonc1NC(=O)CSc1nc2ccccc2o1	-1.1%	-12.4	8.91µM*	?	-10.7%
C/C(=N\NC(=S)NCc1ccccc1)c1ccco1	3.3%	5.7	1.78µM*	7.08µM*	-7.8%
Cc1ccc(/C=C2\SC(=S)N(CCCC(=O)Nc3cc(C)on3)C2=O)cc1	15.2%	-15.0	0.794µM*	?	7.7%
S=c1[nH]nc(-c2ccccc2)n1/N=C/c1ccc(Cl)cc1	-3.9%	20.6	1.12µM*	?	17.1%
NNC(=S)Nc1ccc(S(=O)(=O)N2CCOCC2)cc1	27.1%	23.1	?	3.2%	-2.8%
O=S1(=O)c2ccccc2N=NN1Cc1ccc(Cl)c(Cl)c1	/	/	-1.4%	17.7%	/
CC(C)Cn1c(-c2ccncc2)n[nH]c1=S	-11.1%	10.8	?	0.2%	-4.8%
CCOc1ccc(NC(=O)c2ccc3c(=O)n(-c4ccc(OC)cc4OC)c(=S)[nH]c3c2)cc1	/	/	?	15.8µM*	/
COc1ccc([N+](=O)[O-])c(S(=O)(=O)c2ccccc2)n1	-51.9%	-9.4	2.51µM*	5.01µM*	17.4%
O=C1CCc2cc(S(=O)(=O)N3CCC(C(=O)NC4CCCC4)CC3)ccc2N1	-17.6%	11.3	-15.3%	6.2%	-2.3%
COc1ccccc1/C=C1\SC(=S)N(CCC(=O)NC2=NCCS2)C1=O	-22.4%	-6.5	4.47µM*	-6.9%	0.8%
COc1ccc(/C=C/C(=O)Nc2ccccc2C(F)(F)F)cc1OC	?	-7.2	0.7%	-5.3%	0.3%
Cc1cccc(Cn2c(Cc3ccccc3)nc3ccccc32)c1	2.9%	8.4	3.16µM*	4.47µM*	-0.6%
SMILES	a7 integrin act	Giardia killer	RORg inh	Gal4-VP16 FLuc	ERG-DNA inh
NC(=O)c1cc([N+](=O)[O-])ccc1NCc1cccc2ccccc12	-7.5%	-3.9	/	/	-4.2%
COCCn1c(C)cc(C2=NNC(=Nc3ccccc3F)SC2)c1C	-7.1%	-12.6	0.794µM*	?	-3.0%
CCSc1n[nH]c2nc3c(c(=O)n12)C1(CCCC1)Cc1ccccc1-3	5.2%	-15.7	14.1µM*	-2.8%	0.5%
O=C(NC(=S)NCCO)c1cn(-c2ccccc2)nc1-c1ccccc1	-21.0%	5.9	10µM*	?	4.3%
CCOC(=O)c1sc(NC(=O)CSc2nc3ccccc3o2)c(C(=O)OCC)c1C	2.4%	1.2	3.16µM*	2µM*	1.3%
O=C1CCCCCN1C(=O)c1ccccc1	0.0%	9.7	/	/	-4.2%
Cc1cc(Cl)n2nc(C)c(-c3ccc(Cl)cc3)c2n1	-64.2%	-6.2	?	-19.7%	5.6%
CC1CCCN(CCCNC(=O)c2cc(Sc3ccc(F)cc3)nc3ccccc23)C1 (centres undefined)	/	/	/	/	-2.5%
